B1: VH:VL chains; a variant is named by its letters at X, in order (parent)
chain 1: QVQLVQSGAEVKKPGASVKVSCKASGYTFTDYXMHWVRQAPGQGLEWMGXVNPNXXXTTYNQKFEGRVTMTTDTSTSTAYMELRSLRSDDTAVYYCARXNXLDXWGQGTTVTVSS
chain 2: DIQMTQSPSSLSASVGDRVTITCSVSSSVSSIYLHWYQQKPGKAPKLLIYSTSNLASGVPSRFSGSGSGTDFTLTISSLQPEDFATYYCQVYSGYPLTFGGGTKVEIK

Some of the results follow. How many sequences the whole screen found active is unknown.

The variants in this test derive from B1. Kind of test: yeast display scFab, FACS + sequencing. Particulars: with MET. In outline: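 For FACS, yeast displaying a heavy-chain CDR mutant scFab library were labelled with 1 nM HGFR-Fc and anti-Myc (PBSB, 1% milk, 3 h, room temperature), and the top 50% antigen-positive cells were gated. Input and round-3 sorted populations were deep sequenced in two replicates. The binding call was positive for sequences occurring in both antigen-positive samples and negative for sequences occurring only in input.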
As to YRRRGFVD, the antigen binding call was “binds”.
For the variant YRRRGSVD, the antigen binding call is “binds”.
With YRARGDLD, the antigen binding call is on record as “binds”.
As to YRRRGFGD, the antigen binding call is listed as “no binding”.
In the case of YTGTSDLD it was “no binding”; in that of YRRRGSLD, “binds”.
Then DGARNSGV, with “no binding”.
Take FAGRAAWA: the antigen binding call was “no binding”.
In the case of SETTDDVA it was “no binding”; in that of AGGGNDVY, “no binding”.
Consider YRRRSSVD, for which the antigen binding call is recorded as “binds”.
Consider YARRGSLD, for which the antigen binding call was “binds”.
Consider YRRRGAVD, for which the antigen binding call is recorded as “binds”.
In the case of YARADSLD it was “no binding”; in that of YRRRGDVD, “binds”; in that of YRRRGYVD, “no binding”.
Take YTERGDVD: the antigen binding call was “no binding”.
Consider DARRGSGD, for which the antigen binding call was “no binding”.
On to SEGTGDWV, for which the antigen binding call was “no binding”.
With VEEEGDSA, the antigen binding call was “no binding”.
As to VETEGDVA, the antigen binding call is listed as “no binding”.
For YRRRGSWD, the antigen binding call was “binds”.
Then YRREGSLD, with “binds”; and YRRRGDLD, with “binds”; and AEARSDGA, with “no binding”.
Regarding AEGRGAVY, the antigen binding call is “no binding”.
Regarding SEGRGAWY, the antigen binding call was “binds”.
Then SEGRGDVY, with “no binding”.
In the case of SRGRGAWY it was “binds”; in that of VETGNDGV, “no binding”; in that of ATRGADAV, “no binding”.
Regarding YREGDFVD, the antigen binding call was “no binding”.
Consider YRGRGVVD, for which the antigen binding call is on record as “binds”.
For YRGRGFVD, the antigen binding call is reported as “binds”.
For the variant YRGGGVVD, the antigen binding call is on record as “binds”.
In the case of YRGRDFVD, the antigen binding call is reported as “no binding”.
Take YAGRGVVD: the antigen binding call is reported as “no binding”.
With YAGTGVVD, the antigen binding call is given as “no binding”.
As to VTGGDSWF, the antigen binding call was “no binding”.
For AGTRSFGY, the antigen binding call is “no binding”.
For the variant FTEEGAVD, the antigen binding call is given as “no binding”.
Regarding FRAGGSVD, the antigen binding call is reported as “binds”.
In the case of FRAGGAVD, the antigen binding call is listed as “binds”.
As to FRATSAVD, the antigen binding call was “no binding”.
In the case of VKARGSGA it was “binds”.
As for DKAGGDGS, the antigen binding call was “no binding”.
In the case of VKARGSVA it was “binds”.
In the case of YKAGGSAS it was “binds”.
For YKARGSGS, the antigen binding call is “binds”.
As for VKEGGDVA, the antigen binding call is “no binding”.
Then VKAGDSGA, with “no binding”; and VKKTGSGA, with “no binding”; and SKTKSSAS, with “no binding”.
Take VTTKSSVA: the antigen binding call is reported as “no binding”.
Consider VAGGDDGF, for which the antigen binding call is on record as “no binding”.
Then SKTKSDGV, with “no binding”; and YKARGAWA, with “binds”; and YMAEGSGA, with “no binding”.
YTERAAWA: the antigen binding call is on record as “no binding”.
In the case of YEARNAGA it was “no binding”; in that of VKEGGSSA, “no binding”.
Consider VKARGSLA, for which the antigen binding call is reported as “binds”.
In the case of YKARGSGA, the antigen binding call is on record as “binds”.
VKERGAVA: the antigen binding call is on record as “no binding”.
Turning to YKARGAGA, the antigen binding call was “binds”.
On to SAAGSVWY, for which the antigen binding call is “no binding”.
In the case of VKEGGDGA it was “no binding”.
For the variant DEAGDAVV, the antigen binding call is on record as “no binding”.
Turning to SAGRGFGF, the antigen binding call is reported as “no binding”.
Take SRGRGAGF: the antigen binding call is on record as “binds”.
Take SRGRGAWF: the antigen binding call was “binds”.
YARADSSD: the antigen binding call was “no binding”.
Consider YKAGDSSD, for which the antigen binding call is recorded as “binds”.
Regarding YKAGGYSD, the antigen binding call was “no binding”.
As for YKRKSASD, the antigen binding call is reported as “binds”.
Then AKGKASSD, with “no binding”; and AKTGDSSD, with “no binding”.
As to YKRGSSSD, the antigen binding call was “binds”.
As to AKAADSSD, the antigen binding call is reported as “no binding”.
Turning to VKRGSSSD, the antigen binding call was “binds”.
For the variant VAEKGDVF, the antigen binding call is on record as “no binding”.
For the variant VTGEDDWV, the antigen binding call is reported as “no binding”.
Then DREGDDAV, with “no binding”.
In the case of SEARSDSF, the antigen binding call is on record as “no binding”.
Turning to YKRGSASD, the antigen binding call is reported as “binds”.
For the variant AKAGGASD, the antigen binding call is recorded as “no binding”.
As to YKRRDASD, the antigen binding call is “no binding”.
Consider DTTGSDAV, for which the antigen binding call is on record as “no binding”.
On to VAGTDDWV, for which the antigen binding call was “no binding”.
Consider YTATGFAV, for which the antigen binding call is given as “no binding”.
Consider YRRRGFVV, for which the antigen binding call is given as “binds”.
For the variant YRATDFVV, the antigen binding call was “no binding”.
As to YRAGGFVV, the antigen binding call is listed as “binds”.
For YRRGGFVV, the antigen binding call is reported as “binds”.
Then YRRRGFAV, with “binds”; and ATAGSASD, with “no binding”.
In the case of DRGGDDWV, the antigen binding call is “no binding”.
In the case of STGTSDLY it was “no binding”; in that of AATTDSGD, “no binding”.
Consider SAREGDAV, for which the antigen binding call is reported as “no binding”.
Regarding YTRGADLA, the antigen binding call is “no binding”.
In the case of YRRGASSS, the antigen binding call is on record as “binds”.
Regarding YTRGADGS, the antigen binding call is “no binding”.
YTRGASSS: the antigen binding call is recorded as “binds”.
On to AETKGSLA, for which the antigen binding call is recorded as “no binding”.
On to SAAGGAAV chain 1 L45S, for which the antigen binding call is “no binding”.
In the case of DAEEDAGY it was “no binding”.
For FGRGTSGD, the antigen binding call is “no binding”.
Consider FGRRTYGD, for which the antigen binding call is recorded as “binds”.
As to FKTKSAGD, the antigen binding call was “no binding”.
In the case of FAARSYGD, the antigen binding call is “no binding”.
Turning to FKRGDAGD, the antigen binding call is listed as “binds”.
For FTGEAAGD, the antigen binding call is reported as “no binding”.
With VKKEDAGD, the antigen binding call is “no binding”.
For the variant FRRGDALD, the antigen binding call is “binds”.
In the case of FRRGDAGD it was “binds”; in that of STAEDDWV, “no binding”.
Consider VTAGDDAV, for which the antigen binding call was “no binding”.
AARADDVA: the antigen binding call is reported as “no binding”.
Regarding VTTRGAVA, the antigen binding call is “no binding”.
In the case of YRTRGAVD, the antigen binding call was “binds”.
Then VTTGGAVD, with “no binding”.
As for YRTRGASD, the antigen binding call was “binds”.
VRTRGAVD: the antigen binding call is listed as “binds”.
With YKTRGAGD chain 1 Q43R, the antigen binding call is listed as “binds”.
As to DTTKGDGS, the antigen binding call is listed as “no binding”.
In the case of VEKGGDGV it was “no binding”; in that of YRTRGAGD, “binds”.
On to DATRGAGD, for which the antigen binding call is recorded as “no binding”.
With SETKGDWD, the antigen binding call is on record as “no binding”.
For SKAGDAWD, the antigen binding call is “no binding”.
For SKRETAWS, the antigen binding call is reported as “binds”.
For the variant SKAKGAWS, the antigen binding call is given as “binds”.
Regarding SEARSDWD, the antigen binding call is “no binding”.
Take SKAKGAWD: the antigen binding call is reported as “binds”.
Then FEETDAGD, with “no binding”; and DKAKGDGS, with “no binding”.
Consider FEARDYWD, for which the antigen binding call is listed as “binds”.
In the case of DATGNVWS, the antigen binding call is “no binding”.
In the case of YATTSFSF, the antigen binding call is “no binding”.
In the case of FKAKGAWD it was “binds”; in that of SKAKGSSD, “binds”.
For SKRKSSSD, the antigen binding call is “no binding”.
As for SKTKSDVD, the antigen binding call is “no binding”.
For the variant SKTRGAWD, the antigen binding call is recorded as “binds”.
Regarding FGTKGAWD, the antigen binding call is reported as “no binding”.
In the case of SKERGDVD it was “no binding”; in that of FGEEDFSS chain 1 W105R, “no binding”.
With VGGTSDVV, the antigen binding call is on record as “no binding”.
In the case of VEEEGSGV, the antigen binding call is “no binding”.
Take DRTGDDVY: the antigen binding call is reported as “no binding”.
VRAGDDVD: the antigen binding call is recorded as “no binding”.
As for VRAGSSLD, the antigen binding call is reported as “binds”.
Regarding VRAGDSLD, the antigen binding call was “binds”.
In the case of VTGTSSLD, the antigen binding call is “no binding”.
Take VRTGDSAY: the antigen binding call is listed as “binds”.
As for VRGKDSLD, the antigen binding call is recorded as “binds”.
Take VEAGDSLD: the antigen binding call is “no binding”.
With VRTKAVAY, the antigen binding call is “no binding”.
Turning to VTGEDSLD, the antigen binding call was “no binding”.
For VEETSSLD, the antigen binding call is “no binding”.
On to VTTKSYLV, for which the antigen binding call is “no binding”.
DAARGDGV: the antigen binding call was “no binding”.
For VRTGDSLD, the antigen binding call was “binds”.
As to VRKGGSLD, the antigen binding call was “binds”.
Then VAGTGSLD, with “no binding”; and VRAGSSWD, with “binds”.
For the variant VRTGDDGV, the antigen binding call is recorded as “no binding”.
For VKTGGSLD, the antigen binding call is given as “no binding”.
For AETKGFAV, the antigen binding call was “no binding”.
As to VKGASDVA, the antigen binding call was “no binding”.
With YTGTSSGA, the antigen binding call was “no binding”.
As to VRAGADVA, the antigen binding call was “no binding”.
Turning to YEGGTSGA, the antigen binding call was “no binding”.
Turning to YRAGAAVA, the antigen binding call was “binds”.
In the case of YRAAGSGA it was “binds”; in that of YGGRAAGA, “no binding”; in that of YRGGASGA, “binds”.
Regarding YRGRASGA, the antigen binding call is “binds”.
For VEEEGDAV, the antigen binding call is “no binding”.
Turning to DRAGDSGA, the antigen binding call is recorded as “no binding”.
As to YRARSSGA, the antigen binding call is “binds”.
In the case of YRARSAGA it was “binds”.
For YRAGASLA, the antigen binding call is “binds”.
For the variant SREAASLA, the antigen binding call is “no binding”.
As to YRGANSGA, the antigen binding call is “no binding”.
YRAGSSGA: the antigen binding call is given as “binds”.
Consider DRAGDAGA, for which the antigen binding call is given as “no binding”.
As to DEGGDAGD, the antigen binding call is “no binding”.
In the case of VAEKGDAA it was “no binding”; in that of VEKGGDWD, “no binding”.
Regarding FKGEGDVY, the antigen binding call was “no binding”.
On to VKTGGDVA, for which the antigen binding call is reported as “no binding”.
Take YRAGASGA: the antigen binding call is on record as “binds”.
Consider DAKEGAAA, for which the antigen binding call is on record as “no binding”.
YRKGSAAA: the antigen binding call is “binds”.
In the case of YRKEGAAA, the antigen binding call was “binds”.
In the case of YRKEAAAA it was “binds”.
In the case of VAEAAVGD it was “no binding”; in that of AETKGDWV, “no binding”.
In the case of VEGTSAVY it was “no binding”; in that of VKKEDDVV, “no binding”; in that of VRGAGAWV, “no binding”.
With VRAGGDWV, the antigen binding call is “no binding”.
In the case of VRAGGAWV, the antigen binding call is “binds”.
Consider VRGTGAVY, for which the antigen binding call is reported as “no binding”.
Then VRGGGAAV, with “binds”; and VRGGGAAY, with “binds”.
Then VAGGGAAV, with “no binding”; and VRGGGAWV, with “binds”.
In the case of VEGGGFAY, the antigen binding call is on record as “no binding”.
In the case of VREGAAAV it was “no binding”.

Source of the values: the emibetuzumab library of Makowski et al. (2022).
